This is part of a sample that, as a whole, favours compounds with a hit. Of some 83,000 tested, about 20% had one in any assay.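 The endpoint reported here, percent growth, reads 100 for growth as untreated, 0 for no net growth and -100 for all cells dead.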 A number with no mark means an inactive call. Calls of active or inactive are those of the source. The calls were made as follows: active = growth percent below 10; inactive = the rest.

Test systems include T-47D breast; BT-549 breast; MDA-MB-435 melanoma; SW-620 colon; MCF7 breast; HCT-116 colon; HCC-2998 colon; KM12 colon.
Assay in all cases: NCI-60 one-dose screen, 48 h (100 = growth as untreated, 0 = no growth, -100 = all killed)
Conditions in all cases: 10 µM unless noted

In the case of `Cc1ccccc1NC(=O)Cn1cc(CN2CCN(c3ccnc4cc(Cl)ccc34)CC2)nn1`, the growth in the assay with T-47D breast is 92.4%; in the assay on BT-549 breast, 93.4%; in the assay with MDA-MB-435 melanoma, 99.4%; with SW-620 colon, 94.2%; with MCF7 breast, 93.9%; in the assay on HCT-116 colon it was 100%. In addition, the results for the growth with HCC-2998 colon and with KM12 colon were 93.3% and 91.5%, respectively.

Take `O=C(CN1C(=O)NC2NC(=O)NC21)N/N=C/c1cccc([N+](=O)[O-])c1` (stereo not given): the growth with T-47D breast is 107%; in the assay on BT-549 breast, 102%; with MDA-MB-435 melanoma, 98.1%; in the assay on SW-620 colon, 105%; in the assay on MCF7 breast it was 91.8%; in the assay with HCT-116 colon, 116%. In addition, the values for the growth with HCC-2998 colon and with KM12 colon were 118% and 104%, respectively.

With `Oc1ccc(C(c2ccc(O)cc2)c2ccc(Cl)cn2)cc1`, the growth was -34.4% (active) in the assay with T-47D breast; -30.1% (active) with BT-549 breast; 101% in the assay on MDA-MB-435 melanoma; 106% in the assay with SW-620 colon; -17.3% (active) with MCF7 breast; 27.6% in the assay on HCT-116 colon. In addition, the growth in the assay with HCC-2998 colon was 1.05% (active); with KM12 colon it was 20.8%.

For `C=CN(C(=O)N1CCN(c2cc3c(cc2F)c(=O)c(C(=O)O)cn3C2CC2)CC1)c1nc(-c2ccc(C)cc2)cs1`, the growth in the assay on T-47D breast was 36.3%; with BT-549 breast it was 11.9%; with MDA-MB-435 melanoma it was 22.1%; in the assay with SW-620 colon, 20.8%; in the assay on MCF7 breast, 7.94% (active); in the assay with HCT-116 colon, 10.9%. Moreover, the growth in the assay on HCC-2998 colon is 39%; in the assay on KM12 colon, 21.9%.

As to `CC(=O)O[C@H]1C[C@@]2(C)[C@@H](C[C@@H](O)[C@H]3[C@@]4(C)CC[C@H](N5CCCC5)[C@@H](C)[C@@H]4CC[C@@]32C)/C1=C(\CCC=C(C)C)C(=O)O`, the growth is 103% with T-47D breast; 101% in the assay on BT-549 breast; 99.7% in the assay with MDA-MB-435 melanoma; 96.2% in the assay on SW-620 colon; 90.7% in the assay on MCF7 breast; 99.9% in the assay with HCT-116 colon. For the same compound, the figures for the growth in the assay with HCC-2998 colon and in the assay on KM12 colon were 104% and 102%, respectively.

For `[2H]C([2H])([2H])Oc1c(F)cccc1/C=C/C(=O)/C=C(O)/C=C/c1cccc(F)c1OC([2H])([2H])[2H]`, the growth in the assay with T-47D breast is 83.8%; with BT-549 breast, 97.6%; with MDA-MB-435 melanoma it was 94.9%; in the assay on SW-620 colon, 109%; in the assay on MCF7 breast, 74.5%; in the assay with HCT-116 colon, 84.1%. Also, the growth with HCC-2998 colon is 112%; with KM12 colon, 102%.

For the compound `CCOC(=O)c1cc(C(=O)c2cc(OC)cc(OC)c2)n2ncccc12`, the growth was 32.9% in the assay with T-47D breast; 18.4% in the assay on BT-549 breast; 1.18% (active) in the assay on MDA-MB-435 melanoma; 18.4% in the assay on SW-620 colon; 24.8% in the assay with MCF7 breast; 13.5% in the assay on HCT-116 colon. Moreover, the growth with HCC-2998 colon was 66.7%; with KM12 colon, 27.8%.

With `CO[C@H]1CC(c2ccc[nH]2)=N[C@]12O[C@@H](C)C[C@@H]1CCCCCCCc3ccc([nH]3)[C@H]12`, the growth in the assay with T-47D breast was 11.8%; with BT-549 breast, 33.7%; in the assay with MDA-MB-435 melanoma, 15.2%; in the assay with SW-620 colon, 21.5%; in the assay with MCF7 breast, 16.5%; in the assay on HCT-116 colon it was 8.1% (active). The growth is 22.1% in the assay with HCC-2998 colon and 18.3% in the assay on KM12 colon.

As for `Cc1cc2c(C(C)C)c(O)c(O)c(/C=N/O)c2c(O)c1-c1c(C)cc2c(C(C)C)c(O)c(O)c(/C=N/O)c2c1O`, the growth in the assay on T-47D breast is 10.2%; with BT-549 breast it was 23.8%; in the assay with MDA-MB-435 melanoma it was 37.4%; in the assay on SW-620 colon, 23.2%; with MCF7 breast, 15.3%; in the assay on HCT-116 colon, 18%. The growth was 16.1% in the assay with HCC-2998 colon and 26% with KM12 colon.

Regarding `Cn1ccnc1C(=O)/C=C/c1ccc(CC(=O)Nc2cc(F)c(F)c(F)c2)cc1`, the growth is 29.2% with T-47D breast; 16.3% in the assay on BT-549 breast; 19.2% in the assay with MDA-MB-435 melanoma; 9% (active) in the assay on SW-620 colon; 10.7% in the assay on MCF7 breast; 5.93% (active) with HCT-116 colon. Also, the growth was 4.93% (active) in the assay with HCC-2998 colon and 9.05% (active) in the assay on KM12 colon.

With `O=c1ccc2c(ccc3ncccc32)o1`, the growth in the assay on T-47D breast is 94.6%; in the assay on BT-549 breast it was 116%; in the assay with MDA-MB-435 melanoma, 116%; in the assay on SW-620 colon, 115%; with MCF7 breast, 95.7%; with HCT-116 colon, 113%. The growth with HCC-2998 colon and with KM12 colon was 107% throughout.

Regarding `O=C1/C(=C/c2cccc([N+](=O)[O-])c2)COc2ccc(O)c(O)c21`, the growth in the assay with T-47D breast is -16.8% (active); in the assay on BT-549 breast, -3.03% (active); with MDA-MB-435 melanoma, -33.4% (active); in the assay on SW-620 colon, -31.4% (active); in the assay on MCF7 breast it was 1.76% (active); with HCT-116 colon, -74.8% (active). For the same compound, the growth in the assay with HCC-2998 colon was -85.2% (active); with KM12 colon it was -45.7% (active).

As to `O=C(O)/C=C/c1cn(-c2ccccc2)nc1-c1ccc(F)cc1`, the growth was 93.9% in the assay on T-47D breast; 90.7% with BT-549 breast; 105% with MDA-MB-435 melanoma; 89.8% with SW-620 colon; 84% with MCF7 breast; 82.5% in the assay on HCT-116 colon. The growth in the assay with HCC-2998 colon was 103%; in the assay with KM12 colon it was 90.4%.

Regarding `CCOC(=O)c1c(C)n2c(=O)cc(C)c3c(OC(C)=O)c(OC(C)=O)cc1c32`, the growth with T-47D breast is 52.7%; in the assay on BT-549 breast, 80.3%; in the assay on MDA-MB-435 melanoma it was 83.3%; in the assay on SW-620 colon it was 34.8%; in the assay with MCF7 breast, 62.2%; in the assay with HCT-116 colon it was 23.3%. Also, the figures for the growth in the assay on HCC-2998 colon and in the assay with KM12 colon were 84.4% and 86.7%, respectively.

Regarding `CCCCN(CCC#N)C(N)=O`, the growth in the assay with T-47D breast was 100%; with BT-549 breast, 109%; with MDA-MB-435 melanoma, 110%; in the assay with SW-620 colon, 99.2%; in the assay with MCF7 breast it was 105%; in the assay on HCT-116 colon, 106%. The growth in the assay on HCC-2998 colon is 103%; in the assay on KM12 colon, 105%.

The record behind these values is PubChem BioAssay (NCI).
